Measurements: PubChem BioAssay (Tox21)
Inconclusive results are not listed. The source made the active and inactive calls. Calls come from the whole dose curve; as a rule, active = well fitted curve in the direction sought with a large enough effect in the repeat runs; inconclusive = weak or mixed curves; inactive = no such curve, though single readings can be large; an effect the other way counts as inactive or inconclusive.

Assays:
[1] = qHTS RealTime-Glo MT Cell Viability Assay in HEK293 cells - 40 hour (AID 1224874); settings: RealTime-Glo luminescence; max response: stronger effect = lower value; note: potency is the fitted concentration of half-maximal effect; nearly all actives have a fitted effect of over 50% in size
Procedure, shortened: (§1)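 qHTS format; HEK293 cells with NanoLuc/prosubstrate reagent, 37 C/5% CO2 for 5 h pre-dosing; compounds 23 nL in DMSO; luminescence at each time point reflects viable cells.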

[2] = A CellTox Green Cytotoxicity Assay to monitor cytotoxicity in HEK293 cells - 24 hour (AID 1224875); settings: CellTox Green fluorescence; series mostly up to 76.8 µM; note: nearly all actives have a fitted effect of over 45% in size; note: potency is the fitted concentration of half-maximal effect
Procedure, shortened: (§2)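 Each value comes from one timepoint of a single continuous run in which HEK293 cells with CellTox Green were exposed to compound for up to 40 h at 37 C, dye fluorescence rising with cell death.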

[3] = qHTS RealTime-Glo MT Cell Viability Assay in HEK293 cells - 0 hour (AID 1224880); settings: RealTime-Glo luminescence; series mostly up to 76.8 µM; note: top concentration of the series differs between compounds; nearly all actives have a fitted effect of over 45% in size
Procedure, shortened: as §1

[4] = A CellTox Green Cytotoxicity Assay to monitor cytotoxicity in HEK293 cells - 32 hour (AID 1224881); settings: CellTox Green fluorescence; series mostly up to 76.8 µM; note: nearly all actives have a fitted effect of over 40% in size; note: potency is the fitted concentration of half-maximal effect
Procedure, shortened: as §2

[5] = qHTS RealTime-Glo MT Cell Viability Assay in HepG2 cells - 8 hour (AID 1224873); settings: RealTime-Glo luminescence; series mostly up to 76.8 µM; note: nearly all actives have a fitted effect of over 55% in size
Procedure, shortened: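 HepG2 cells mixed with RealTime-Glo MT reagents (NanoLuc plus cell-permeant prosubstrate) were seeded at 600 cells/well, incubated 5 h at 37 C/5% CO2, then pinned with compounds in DMSO; nonlytic luminescence tracked viability during 40 h treatment.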

[6] = qHTS RealTime-Glo MT Cell Viability Assay in HepG2 cells - 32 hour (AID 1224877); settings: RealTime-Glo luminescence; series mostly up to 76.8 µM; note: nearly all actives have a fitted effect of over 55% in size; note: potency is the fitted concentration of half-maximal effect
Procedure, shortened: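 HepG2 cells (600/well) were dispensed with RealTime-Glo reagents, incubated 5 h at 37 °C, then treated with compounds in DMSO for up to 40 h. Nonlytic NanoLuc luminescence reflecting viable cells was read at each stated time point.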

[7] = A CellTox Green Cytotoxicity Assay to monitor cytotoxicity in HepG2 cells - 24 hour (AID 1224878); settings: CellTox Green fluorescence; series mostly up to 76.8 µM; note: nearly all actives have a fitted effect of over 45% in size
Procedure, shortened: (§3)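 Continuous culture of HepG2 cells with a membrane-impermeant DNA dye; rising fluorescence marks dead cells. Compound exposure lasted up to 40 h at 37 C, with reads every 8 h from 0 h.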

[8] = A CellTox Green Cytotoxicity Assay to monitor cytotoxicity in HepG2 cells - 40 hour (AID 1224879); settings: CellTox Green fluorescence; series mostly up to 76.8 µM; note: nearly all actives have a fitted effect of over 40% in size; note: potency is the fitted concentration of half-maximal effect
Procedure, shortened: as §3

[9] = A CellTox Green Cytotoxicity Assay to monitor cytotoxicity in HepG2 cells - 16 hour (AID 1224876); settings: CellTox Green fluorescence; series mostly up to 76.8 µM; note: nearly all actives have a fitted effect of over 45% in size; note: potency is the fitted concentration of half-maximal effect
Procedure, shortened: as §3

Measured: Potency

CC[C@H](C)[C@H]1O[C@]2(C=C[C@@H]1C)C[C@@H]1C[C@@H](C/C=C(\C)[C@@H](O[C@H]3C[C@H](OC)[C@@H](O[C@H]4C[C@H](OC)[C@@H](O)[C@H](C)O4)[C@H](C)O3)[C@@H](C)/C=C/C=C3\CO[C@@H]4[C@H](O)C(C)=C[C@@H](C(=O)O1)[C@]34O)O2
active: [1] 10.3 µM
inactive: [2] | [3] | [4]

COc1ccc(OC)c(C=O)c1
not listed: [1] | [3] | [9]
inactive: all other assays above

CC(C)(C)c1cc([N+](=O)[O-])cc(C(C)(C)C)c1O
inactive: [2] | [9] | [6] | [3] | [4]
active: [1] 6.92 µM

CSCCCN=C=S
inactive: [5] | [2] | [6] | [3] | [4]

CC(C)Oc1cccc(NC(=O)c2ccccc2C(F)(F)F)c1
active: [2] 19.5 µM | [9] 43.6 µM | [8] 43.6 µM | [4] 1.23 µM
inactive: [6] | [3]

COc1cccc(C(=O)CCN[C@@H](C)[C@H](O)c2ccccc2)c1
inactive: [5] | [9] | [3]
active: [6] 23.9 µM
